The text below walks through data of PubChem BioAssay (EPA / NIEHS).

Active and inactive are the calls of the source. The calls were made as follows: active = hit-call score of the fitted dose curve at least 0.9, where 1 is the maximum; inactive = score below 0.9.

Chain of Nuclear factor NF-kappa-B p105 subunit (Homo sapiens) (P19838 whole entry, looked up): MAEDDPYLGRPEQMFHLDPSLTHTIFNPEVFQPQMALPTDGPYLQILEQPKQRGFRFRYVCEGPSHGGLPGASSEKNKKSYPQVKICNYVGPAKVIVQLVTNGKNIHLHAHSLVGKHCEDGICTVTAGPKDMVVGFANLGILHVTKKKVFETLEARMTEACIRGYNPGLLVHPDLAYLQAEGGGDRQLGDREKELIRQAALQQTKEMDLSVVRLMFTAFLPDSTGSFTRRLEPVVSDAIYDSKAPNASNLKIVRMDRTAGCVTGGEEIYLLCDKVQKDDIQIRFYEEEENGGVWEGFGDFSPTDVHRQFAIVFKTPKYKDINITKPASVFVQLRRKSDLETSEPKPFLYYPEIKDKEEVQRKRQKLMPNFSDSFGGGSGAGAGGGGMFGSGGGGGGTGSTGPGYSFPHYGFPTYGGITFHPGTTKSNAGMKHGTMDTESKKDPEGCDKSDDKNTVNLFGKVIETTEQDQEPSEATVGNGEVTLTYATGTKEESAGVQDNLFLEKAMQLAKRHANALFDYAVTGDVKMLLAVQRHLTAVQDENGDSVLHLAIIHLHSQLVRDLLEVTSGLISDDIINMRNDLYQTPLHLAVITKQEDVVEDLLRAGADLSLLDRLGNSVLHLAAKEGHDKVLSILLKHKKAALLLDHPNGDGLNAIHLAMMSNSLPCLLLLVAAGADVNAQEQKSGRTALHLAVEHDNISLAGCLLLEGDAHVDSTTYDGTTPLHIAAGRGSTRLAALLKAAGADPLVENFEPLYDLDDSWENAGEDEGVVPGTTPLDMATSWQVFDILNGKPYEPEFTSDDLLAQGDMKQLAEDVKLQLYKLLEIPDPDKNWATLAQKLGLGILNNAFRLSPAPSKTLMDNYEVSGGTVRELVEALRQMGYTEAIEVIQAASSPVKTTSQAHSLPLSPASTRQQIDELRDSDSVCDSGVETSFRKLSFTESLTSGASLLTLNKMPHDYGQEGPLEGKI

Read-out in this assay: Nuclear factor NF-kappa-B p105 subunit (Homo sapiens) (UniProt P19838)
The assay is described as follows: LTEA_HepaRG_NFKB1: Life Technologies and Expression Analysis (LTEA) Assay for Nuclear Factor Kappa B Subunit 1 (NFKB1) using HepaRG (AID 2283521).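 As to outcome: TaqMan qRT-PCR transcript normalised to ACTB GAPDH and POLR2A housekeeping genes.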 Conditions: mRNA level, 48 h; actives raise or lower the signal. How it is done:
LTEA_HepaRG is a cell based, multiplexed-readout assay that uses HepaRG, a human liver cell line, with measurements taken at 48 hours after chemical dosing on a 96-well plate.LTEA_HepaRG_NFKB1 is one of 102 assay component(s) measured in the LTEA HepaRG cell culture assay. It is a marker of Cell proliferation, survival, death.Data from the assay component LTEA_HepaRG_NFKB1 was analyzed into 1 endpoint. This assay endpoint, LTEA_HepaRG_NFKB1, was analyzed with bidirectional fitting relative to DMSO as the negative control and baseline of activity. Using a type of inducible reporter, measures of mRNA induction for gain or loss-of-signal activity can be used to understand regulation of transcription factor activity. To generalize the intended target to other relatable targets, this assay endpoint is annotated to the dna binding intended target family, where the subfamily is NF-kappa B.
A total of 1060 chemcials from the ToxCast library were tested in eight-point concentration-response experiments. Cell culture and cytotoxicity assays were conducted at Thermo Fisher Scientific's Custom Services facility (Madison, WI). A single lot of human HepaRG cells (Thermo Fisher Scientific, Frederick, MD) was used for the cell culture experiments. 96-well format collagen type I coated plates of human HepaRG cells were prepared using established methods. Briefly, cryopreserved HepaRG cells were thawed, plated at a density of approximately 100,000 cells/well in HepaRG Thaw, Plate, and General Purpose media (HPRG770, Thermo Fisher Scientific), and incubated for 48 hours. 0.5% DMSO was selected as vehicle control to balance the requisite need of DMSO in HepaRG cultures to maintain differentiation (for example, baseline metabolism, proportions of hepatocytes vs. cholangiocytes), while enabling further hepatic receptor pathway activation (for example, PXR and CAR) in response to chemical exposure. 48 hours after plating, the culture medium was replaced with HepaRG Serum-Free Incudtion Media. Cells were exposed to each test chemical in duplicate and maintained in CO2 incubators for another 48 hours. Chemical plates were thawed to room temperature and 200x concentrations of treatment groups were prepared. 8-point conentration-reponse curves were made with the highest exposure at 100 uM, followed by half-log dilutions, all in 0.5% DMSO. Each test plate contained variouse controls, induction positive controls (1mM phenobarbital), cytotoxicity positive controls ([…] aflatoxin B1), vehicle controls (0.5% DMSO), and total lysis controls (0.5% DMSO). Cell morphology images were taken using an Essen IncuCyte FLR automated microscope, with six 96-well plates imaged in about 24 minutes. Images were captured and exported and JPEG files. Spent culture media was transfered to black-well plates for the LDH assay, and remaining media was sorted at -80 C for later use. Cells were treated with RLT buffer and frozen until shipped for gene expression analysis. Total RNA was isolated from the cell suspension in 75 uL of Buffer RLT (Qiagen, Germantown, MD 20874) by Quintiles/Expression Analysis (Durham, NC) using a custom isolation procedure. Total RNA from each plate well was transferred to a preamplification plate. Fluidigm's 96.96 Dynamic ArrayTM (Fluidigm, Amsterdam, the Netherlands) technology was used for gene expression analyses by quantitative reverse transcription polymerase chain reaction (qRT-PCR, performed by Quintiles/Expression Analysis, Durham, NC)89. Standard TaqManTM Assays (Applied Biosystems/ThermoFisher Scientific, Foster City, CA) were used to assess the expression of 93 genes selected based on their selectivity and sensitivity to important hepatic receptors known to be modulated by environmental chemicals; importance in human hepatocyte functionality; and hepatotoxicity. […]
On to `Nc1cnn(-c2ccccc2)c(=O)c1Cl`, for which the call was inactive.

Regarding `CCCCOCN(C(=O)CCl)c1c(CC)cccc1CC`, the compound was called inactive. On the same count and under the same terms, with `OC(c1ccc(Cl)cc1)(c1ccc(Cl)cc1)C(Cl)(Cl)Cl` the entry was “inactive”; with `CCOc1nc(F)cc2nc(S(=O)(=O)Nc3c(Cl)cccc3Cl)nn12`, “inactive”.

On to `N#CN=C1SCCN1Cc1ccc(Cl)nc1`, for which the compound was called inactive. As for `Nc1c(Cl)c(F)nc(OCC(=O)O)c1Cl`, the result was inactive.

As for `CCOP(=S)(OCC)Oc1nc(Cl)n(C(C)C)n1`, the call was inactive. For the compound `C=C(C)CN(CC)c1c([N+](=O)[O-])cc(C(F)(F)F)cc1[N+](=O)[O-]`, the compound was classed as inactive. In the case of `CNC(=O)Oc1cccc2ccccc12`, the outcome was inactive. The same measure, in the same setting: with `CC(C)N1C(=O)N(c2ccccc2)CSC1=NC(C)(C)C` the entry was “inactive”; with `CC(C)(C)C(=O)C(Oc1ccc(Cl)cc1)n1cncn1` (stereo not given), “inactive”; with `N#Cc1c(Cl)cccc1Cl`, “inactive”.

Regarding `CC(C)NC(=O)N1CC(=O)N(c2cc(Cl)cc(Cl)c2)C1=O`, the compound was classed as inactive.

Regarding `COc1ccc(-c2ccccc2)cc1NNC(=O)OC(C)C`, the outcome was inactive. As to `CS(=O)(=O)c1cc(C(F)(F)F)ccc1C(=O)c1cnoc1C1CC1`, the call was inactive. Still for that read-out and setting: the value for `CCC(C)n1c(=O)[nH]c(C)c(Br)c1=O` (stereo not given) was “inactive”. Take `CCOc1nc(C(Cl)(Cl)Cl)ns1`: the half-maximal activity concentration (AC50) is 1.72 µM (active). In the case of `CCOc1cc(C(C)(C)C)ccc1C1COC(c2c(F)cccc2F)=N1` (stereo not given), the outcome was inactive. Consider `O=c1n(Cl)c(=O)n(Cl)c(=O)n1Cl`, for which the compound was called inactive.

As to `CS(=O)(=O)c1ccc(C(=O)C2C(=O)CCCC2=O)c([N+](=O)[O-])c1`, the compound was classed as inactive. As to `Cc1c(COC(=O)[C@@H]2[C@H](/C=C(\Cl)C(F)(F)F)C2(C)C)cccc1-c1ccccc1`, the half-maximal activity concentration (AC50) was 0.703 µM (active).

For `CC(C)N1C(=O)c2ccccc2NS1(=O)=O`, the compound was classed as inactive. Same read-out and setting: with `O=C(O)c1c(Cl)ccc2cc(Cl)cnc12` the entry was “inactive”; with `CCCC(=NOCC)C1=C(O)CC(CC(C)SCC)CC1=O` (stereo not given), “inactive”; with `CO/N=C(/C1=NOCCO1)c1ccccc1Oc1ncnc(Oc2ccccc2Cl)c1F`, “inactive”. On to `CCSC(=O)N1CCCCCC1`, for which the concentration at half-maximal activity (AC50) is 12.6 µM (active). For `CCN(CC)c1nc(C)cc(OP(=S)(OC)OC)n1`, the compound was classed as inactive.

Regarding `COc1cc(OC)nc(NC(=O)NS(=O)(=O)c2ncccc2OCC(F)(F)F)n1`, the compound was classed as inactive. On to `CC1(C)CON(Cc2ccccc2Cl)C1=O`, for which the outcome was inactive. Same read-out and setting: with `CCCN(CC)CC1COC2(CCC(C(C)(C)C)CC2)O1` (stereo not given) the entry was “inactive”; with `COC(=O)c1c(C(F)F)nc(C(F)(F)F)c(C2=NCCS2)c1CC(C)C`, “inactive”; with `CCOC(=O)C(C)OC(=O)c1cc(Oc2ccc(C(F)(F)F)cc2Cl)ccc1[N+](=O)[O-]` (stereo not given), “inactive”.

On to `COC(=O)NS(=O)(=O)c1ccc(N)cc1`, for which the outcome was inactive. Still for that read-out and setting: with `CCOP(=O)(OCC)Oc1nc(Cl)c(Cl)cc1Cl` the entry was “inactive”; with `COCC(C)N(C(=O)CCl)c1c(C)csc1C` (stereo not given), “inactive”. The same measure, in the same setting: the value for `Cc1cc(C)nc(Nc2ccccc2)n1` was “inactive”. The same measure, in the same setting: with `CC1(C)C(C(=O)OC(C#N)c2cccc(Oc3ccccc3)c2)C1(C)C` (stereo not given) the entry was “inactive”; with `O=C1C2CC=CCC2C(=O)N1SC(Cl)(Cl)Cl` (stereo not given), “inactive”; with `Nc1c(Cl)c(Cl)nc(C(=O)O)c1Cl`, “inactive”. Consider `CC1(C)C(C=C(Cl)Cl)C1C(=O)OC(C#N)c1cccc(Oc2ccccc2)c1` (stereo not given), for which the result was inactive.

A word on the AC50: it is the midpoint of the concentration-response curve, whichever way the signal moves.
